# Measurements reported in ChEMBL document CHEMBL1157539, “Thousands of chemical starting points for antimalarial lead identification” (Nature, 2010).
# Tests used:
# Type in all cases: functional
# Plasmodium falciparum [1] = assay: GSK_TCMDC: Inhibition of Plasmodium falciparum 3D7 in whole red blood cells, using parasite LDH activity as an index of growth. Test compounds present at 2uM
# Plasmodium falciparum [2] = assay: GSK_TCMDC: Inhibition of Plasmodium falciparum Dd2 in whole red blood cells, using parasite LDH activity as an index of growth. Test compounds present at 2uM
# HepG2 = assay: GSK_TCMDC: Percent inhibition of human HepG2 cell line. Test compounds present at 10uM.
Compound,Inhibition (Plasmodium falciparum [1]) [%],Inhibition (Plasmodium falciparum [2]) [%],Inhibition (HepG2) [%]
O=C(NC1CC1)c1ccc2cc(C(=O)N3Cc4ccccc4C(c4ccccc4)C3)ccc2c1 (stereo unspecified),97,64,0
Cc1sc(CNCCCNc2cc(=O)c3ccccc3[nH]2)c(C(F)(F)F)c1C.Cl,99,70,0
Cc1cccc2nc(-c3cccc(-c4cccc(NC(=O)C(C)CN5CCN(C)CC5)c4)c3)[nH]c12 (stereo unspecified),99,99,17
O=C(Cn1c(CCc2cccc(F)c2F)cc(=O)c2cccnc21)N(CCn1ccnc1)Cc1ccc(-c2ccc(C(F)(F)F)cc2)cc1,99,62,39
N#Cc1ccc(CN2CCC(Oc3ccc(NC(=O)c4cccs4)cc3)CC2)cc1.O=C(O)C(F)(F)F,83,82,10
CC(C)N1CCN(C(CN2CCN(CCCOc3ccc(-c4ccccc4)cc3)CC2)c2ccc(F)cc2)CC1.Cl (stereo unspecified),100,100,100
CCOc1cc(C)ccc1C1CCN(CCCCNC(=O)c2nc(-c3ccc(C(F)(F)F)cc3)[nH]c2C)CC1.Cl,100,98,30
CC(C)(C)C1=CC(=NNC(=O)c2ccncc2)C=C(C(C)(C)C)C1=O,99,99,47
CCNc1cc(C(=O)N[C@@H](Cc2ccccc2)[C@H](O)CNC(C)(C)CC(C)(C)C)c(F)c(N2CCCCS2(=O)=O)c1,94,63,8
COc1cc2nc(N3CCN(c4nc(N)c5cc(OC)c(OC)cc5n4)CC3)nc(N)c2cc1OC,100,99,13
O=C(COc1ccccc1)Nn1cnc2ccccc21,91,0,2
O=C(O)C(F)(F)F.O=S(=O)(NCCN1CCCC1)c1ccc(-c2ccc(CNC3Cc4ccccc4C3)cc2)cc1,99,91,61
CCS(=O)(=O)Nc1ccc2[nH]cc(C3CCN(CCC4CCN(C(=O)/C=C/c5ccc(Cl)c(Cl)c5)CC4)CC3)c2c1,99,94,34
N[C@@H](Cc1cc(I)c(Oc2ccc(O)c(C(=O)O)c2)c(I)c1)C(=O)O,97,21,57
Cc1ccc(S(=O)(=O)c2nc(S(=O)(=O)c3ccccc3)sc2NCC2CCCO2)cc1 (stereo unspecified),88,17,4
O=C(Nc1cccc(OC2CCN(Cc3ccccc3)CC2)c1)c1ccc(Cl)c(Cl)c1.O=C(O)C(F)(F)F,100,45,16
Cl.N=C(N)c1ccc(OCc2cccc(COc3ccc(C(=N)N)cc3I)c2)c(I)c1,100,100,7
CCc1cn2c3c(cc(C(=O)N[C@@H](Cc4ccccc4)[C@H](O)CNC4CCOCC4)cc13)N(C)S(=O)(=O)C2.O=CO,99,98,13
CCC(C)(C)c1ccc(OCCCC(=O)Nc2ccc(Cl)c([N+](=O)[O-])c2)c(C(C)(C)CC)c1,92,88,0
CC(C)(C)c1ccc(NC(=O)c2ccc(CN3CCCN(Cc4cccc(C#N)c4)CC3)cc2)cc1.O=C(O)C(F)(F)F,99,12,54
COCCCNc1nc2cc(OC)c(OC)cc2c2nc(-c3ccccc3)nn12,95,97,6
O=C(N[C@@H](Cc1ccccc1)C(=O)NCCN1CCOCC1)c1ccc(O)c(-c2ccc(Cl)c(Cl)c2)c1,97,31,0
CC(C)CNCc1cccc(-c2ccc(CN(CCCN3CCN(C)CC3)C(=O)CCC3CCCC3)cc2)c1.O=C(O)C(F)(F)F,98,89,82
O=C(Cn1c(SCc2cccc(F)c2F)cc(=O)c2ccccc21)N(CCCn1ccnc1)Cc1ccc(-c2ccc(C(F)(F)F)cc2)cc1,99,99,21
COc1ccc(CNC2CCN(C)CC2)cc1-c1ccc(S(=O)(=O)NCCc2ccccn2)cc1.O=C(O)C(F)(F)F,93,17,13
Cc1cc(NCc2ccc(F)cc2)nc2cc(O)ccc12,98,85,14
CNCCNCc1ccc(-c2ccc(-c3nc4ccccc4[nH]3)s2)cc1.O=C(O)C(F)(F)F,99,15,11
